According to PubChem BioAssay:
Calls of active or inactive are those of the source.

Key:
[1] = optical density shifts of acrAB sulA E. coli – strain DRC41, OD650, 48 h, E. coli filamentation inducer project, primary screen (AID 1152); details: higher = more signal, called active from +8 up or from −8 down;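 note: E. coli MC1000 strain DRC41 lacking acrAB efflux pump and sulA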
[2] = probe aLefty1 binding on compound microarray – biochemical, small-molecule microarray, 635/667 nm fluorescence, primary screen (AID 1153); details: higher = more signal;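 note: score merges spot fluorescence with signal-to-noise ratio from the scanned slide images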
[3] = plasmodial surface anion channel blockers, osmotic lysis – cell-based, P. falciparum Indochina, OD700, 1 h, primary screen (AID 1154); details: P. falciparum Indochina infected RBC osmotic lysis, higher = more signal, called active from +8 up or from −8 down
[4] = plasmodial surface anion channel blockers, osmotic lysis – cell-based, P. falciparum Indochina, OD700, 2 h, primary screen (AID 1155);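 note: lysis reports solute entry through the parasite surface anion channel PSAC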; details: P. falciparum Indochina infected erythrocytes, higher = more signal, called active from +8 up or from −8 down
[5] = changes in parasitized red cell lysis, either direction – P. falciparum Indochina, OD700, 3 h, PSAC antagonist project, primary screen (AID 1156); details: P. falciparum-infected erythrocytes, osmotic lysis, higher = more signal, called active from +8 up or from −8 down
[6] = plasmodial surface anion channel blockers, osmotic lysis – cell-based, P. falciparum Indochina, OD700, 18 h, primary screen (AID 1157); details: P. falciparum Indochina infected erythrocytes, osmotic lysis OD700, 18 h; higher = more signal, called active from +8 up or from −8 down
[7] = S6 kinase pathway phospho-S6 level changes – cell-based, A549, cytoblot, luminescence, serum-stimulated, primary screen (AID 1158); details: 5 h, higher = more signal;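 note: serum-stimulated A549 lung adenocarcinoma cells; signal is phosphorylated S6 detected by cytoblot immunostaining with HRP secondary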
[8] = molecular target: NADPH oxidase 2 (Homo sapiens) (UniProt P04839); assay: compounds shifting NOX2 Amplex Red fluorescence – cell-based, HEK293-NOX2, PMA-stimulated, NOX inhibitor project, primary screen (AID 1159); details: 45 min, higher = more signal, called active from +8 up or from −8 down; note: test concentration not given here
NADPH oxidase 2 (Homo sapiens), sequence (P04839 whole entry, looked up): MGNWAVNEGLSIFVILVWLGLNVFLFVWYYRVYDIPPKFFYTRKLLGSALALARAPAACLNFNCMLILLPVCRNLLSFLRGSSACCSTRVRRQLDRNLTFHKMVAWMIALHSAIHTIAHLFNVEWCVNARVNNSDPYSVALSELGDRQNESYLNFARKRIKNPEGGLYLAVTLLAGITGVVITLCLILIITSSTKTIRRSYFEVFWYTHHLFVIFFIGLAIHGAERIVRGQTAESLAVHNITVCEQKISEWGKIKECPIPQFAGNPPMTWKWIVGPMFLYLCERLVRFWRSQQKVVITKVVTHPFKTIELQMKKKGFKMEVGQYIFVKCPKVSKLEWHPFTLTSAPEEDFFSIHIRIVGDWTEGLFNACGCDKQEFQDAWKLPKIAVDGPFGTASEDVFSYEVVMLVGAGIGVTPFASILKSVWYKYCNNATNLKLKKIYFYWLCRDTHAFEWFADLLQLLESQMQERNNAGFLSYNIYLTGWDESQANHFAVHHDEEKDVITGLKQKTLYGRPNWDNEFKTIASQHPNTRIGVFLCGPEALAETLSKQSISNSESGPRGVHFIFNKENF

[9] = molecular target: NADPH oxidase 4 (Homo sapiens) (UniProt Q9NPH5); assay: compounds shifting NOX4 Amplex Red fluorescence – cell-based, HEK293-NOX4, tetracycline-induced, NOX inhibitor project, primary screen (AID 1160); details: HEK293-NOX4, Amplex Red H2O2 fluorescence, 45 min; higher = more signal, called active from +8 up or from −8 down
NADPH oxidase 4 (Homo sapiens), sequence (Q9NPH5 whole entry, looked up): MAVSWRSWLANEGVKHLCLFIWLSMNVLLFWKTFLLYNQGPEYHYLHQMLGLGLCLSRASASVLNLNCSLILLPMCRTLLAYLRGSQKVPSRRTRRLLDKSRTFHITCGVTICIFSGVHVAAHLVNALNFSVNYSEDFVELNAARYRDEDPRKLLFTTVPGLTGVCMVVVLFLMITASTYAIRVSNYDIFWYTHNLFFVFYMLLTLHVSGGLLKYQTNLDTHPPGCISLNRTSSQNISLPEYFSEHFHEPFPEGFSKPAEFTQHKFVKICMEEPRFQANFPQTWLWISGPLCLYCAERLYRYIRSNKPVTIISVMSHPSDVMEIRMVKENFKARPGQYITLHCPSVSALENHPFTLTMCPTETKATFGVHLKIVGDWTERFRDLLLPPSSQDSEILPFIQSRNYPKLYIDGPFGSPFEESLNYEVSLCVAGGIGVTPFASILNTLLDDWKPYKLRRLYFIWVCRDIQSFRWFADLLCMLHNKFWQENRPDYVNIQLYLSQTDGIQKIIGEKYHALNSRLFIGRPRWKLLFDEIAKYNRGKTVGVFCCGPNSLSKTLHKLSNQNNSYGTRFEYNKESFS

[10] = molecular target: NADPH oxidase 5 (Homo sapiens) (UniProt Q96PH1); assay: compounds shifting NOX5 Amplex Red fluorescence – cell-based, HEK293-NOX5, NOX inhibitor project, primary screen (AID 1161); details: HEK293-NOX5, ionomycin, 45 min, higher = more signal
NADPH oxidase 5 (Homo sapiens), sequence (Q96PH1 whole entry, looked up): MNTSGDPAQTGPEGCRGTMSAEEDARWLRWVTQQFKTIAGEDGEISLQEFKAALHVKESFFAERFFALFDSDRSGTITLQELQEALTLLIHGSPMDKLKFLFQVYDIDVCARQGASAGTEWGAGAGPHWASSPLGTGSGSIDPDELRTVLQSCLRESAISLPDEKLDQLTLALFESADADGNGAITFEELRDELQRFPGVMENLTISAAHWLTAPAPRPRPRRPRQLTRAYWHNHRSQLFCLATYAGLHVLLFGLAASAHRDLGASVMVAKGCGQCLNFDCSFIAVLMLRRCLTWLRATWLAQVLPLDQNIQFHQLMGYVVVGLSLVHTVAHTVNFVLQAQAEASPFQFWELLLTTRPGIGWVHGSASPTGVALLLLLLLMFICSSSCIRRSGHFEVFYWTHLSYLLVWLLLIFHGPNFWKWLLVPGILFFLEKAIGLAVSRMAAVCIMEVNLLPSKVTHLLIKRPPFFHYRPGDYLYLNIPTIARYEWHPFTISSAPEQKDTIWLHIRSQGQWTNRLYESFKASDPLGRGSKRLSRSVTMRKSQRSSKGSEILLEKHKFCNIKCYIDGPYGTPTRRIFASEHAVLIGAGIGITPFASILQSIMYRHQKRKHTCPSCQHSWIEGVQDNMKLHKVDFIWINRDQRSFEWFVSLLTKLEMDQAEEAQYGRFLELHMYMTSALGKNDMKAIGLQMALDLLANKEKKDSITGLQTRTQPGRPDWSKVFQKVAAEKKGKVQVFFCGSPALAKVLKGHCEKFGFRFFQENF

Row | Structure (SMILES) | z-score [1] | composite z-score [2] | z-score [3] | z-score [4] | z-score [5] | z-score [6] | z-score [7] | z-score [8] | z-score [9] | z-score [10]
1 | C=CC[C@]1(C(=O)N2CCOCC2)N=C(c2ccc(OCCCO)cc2)O[C@H]1c1ccccc1CN=[N+]=[N-] | 0.434 (inactive) | 0.483 | 27.9 (active) | 23.1 (active) | 3.57 (inactive) | 1.89 (inactive) | -0.0698 | 1.4 (inactive) | 0.226 (inactive) | -1.32
2 | [N-]=[N+]=NCc1ccccc1C[C@]1(C(=O)NCCN2CCOCC2)N=C(c2ccc(OCCCO)cc2)O[C@H]1c1ccccc1 | 0.158 (inactive) | 0.428 | 12.7 (active) | 1.83 (inactive) | 1.14 (inactive) | 1.11 (inactive) | 0.378 | -1.77 (inactive) | -0.0953 (inactive) | -1.19
3 | COC(=O)[C@@]1(Cc2ccccc2)[C@H]2c3cc(C(=O)N(C)C)n(Cc4ccc(O)c(OC)c4)c3C[C@H]2CN1C(=O)c1ccccc1 | -0.404 (inactive) | 0.774 | 2.41 (inactive) | -0.214 (inactive) | 0.158 (inactive) | -1.32 (inactive) | 1.67 | -4.69 (inactive) | -6.03 (inactive) | -6.08
4 | CC1CC/C=C\[C@H]2OC34C=CCN(Cc5ccccc5)C(=O)[C@H]3N(CCO)C(=O)[C@@H]4C2C(=O)O1 (stereo not given in full) | 0.788 (inactive) | -0.0867 | 3.52 (inactive) | -0.133 (inactive) | 0.272 (inactive) | -0.18 (inactive) | -0.0144 | 1.66 (inactive) | 0.0441 (inactive) | 2.24
5 | CC1=C2[C@@H](CCc3ccccc3)OB(O)C[C@@H]2[C@@H]2C(=O)C=CC(=O)[C@@H]2C1 | -0.23 (inactive) | 0.0402 | 2.27 (inactive) | 0.229 (inactive) | 0.236 (inactive) | 0.182 (inactive) | 0.166 | -0.128 (inactive) | -2 (inactive) | -3.15
6 | CO[C@H]1O[C@H](CO)[C@@H](OC(=O)Nc2ccc(C(F)(F)F)cc2)[C@H](OC(=O)Nc2ccccc2)[C@H]1OC(=O)Nc1ccccc1 | -1.41 (inactive) | 1.14 | 4.63 (inactive) | 1.22 (inactive) | -2.03 (inactive) | 0.887 (inactive) | 0.121 | -5.31 (inactive) | -1.39 (inactive) | -1.85
7 | C=CCN1C(=O)[C@@]2(O[C@@H](CCO)[C@H]([Si](C)(C)c3ccc(OC)cc3)[C@H]2C)c2cc(NC(=O)[C@H](C)O)ccc21 | 0.301 (inactive) | -0.0879 | 23 (active) | 6.92 (inactive) | 0.903 (inactive) | 1.62 (inactive) | 0.29 | -0.54 (inactive) | 0.552 (inactive) | -0.335
8 | O=C(O)[C@]1(CCS(=O)(=O)c2ccccc2)N=C(c2ccc(OCCCO)cc2)O[C@@H]1c1ccccc1 | 0.139 (inactive) | 0.528 | 11.3 (active) | 1.11 (inactive) | 0.327 (inactive) | -0.169 (inactive) | -0.515 | -0.298 (inactive) | 0.578 (inactive) | 1.1
9 | COCCOC(=O)N1C(=O)[C@@]2(c3cc(C#CCCO)ccc31)[C@H](c1ccc(OCCO)cc1)N1[C@H](c3ccccc3)[C@H](c3ccccc3)OC(=O)[C@H]1[C@@H]2C(=O)N1CCc2cc(OC)c(OC)cc2C1 | 0.526 (inactive) | 0.777 | 3.2 (inactive) | 1.67 (inactive) | 0.226 (inactive) | 1.1 (inactive) | -0.354 | 0.898 (inactive) | 1.01 (inactive) | 1.23
10 | COC(=O)[C@@]1(Cc2ccc(F)cc2)[C@H]2c3cc(C(=O)N4CCCC4)n(Cc4ccccc4)c3C[C@H]2CN1C(=O)c1ccccc1 | -1.25 (inactive) | 0.216 | 4.64 (inactive) | 0.899 (inactive) | 2.65 (inactive) | 1.26 (inactive) | 0.178 | -0.165 (inactive) | 0.648 (inactive) | -1.48
11 | C=CCC(OC(C)=O)[C@@H]1[C@@H](N(Cc2cccc3ccccc23)C(=O)c2ccc(C)cc2)c2cc(OCCCO)ccc2N1C(=O)c1ccc2ccccc2c1 (stereo not given in full) | 2.04 (inactive) | 0.25 | 0.306 (inactive) | -0.171 (inactive) | -1.1 (inactive) | -0.888 (inactive) | 1.86 | -1.14 (inactive) | 0.935 (inactive) | 2.64
12 | CN1C(=O)C2C=CC(C(O)c3cccc4ccccc34)N(NC(=O)OC(C)(C)C)C2C1=O (stereo not given) | -0.622 (inactive) | 0.966 | 1.15 (inactive) | 0.564 (inactive) | 0.0094 (inactive) | 0.877 (inactive) | -1.22 | -0.492 (inactive) | -3.85 (inactive) | 0.409
13 | [N-]=[N+]=Nc1ccccc1C[C@]1(C(=O)NCCN2CCOCC2)N=C(c2ccc(OCCCO)cc2)O[C@H]1c1ccccc1N=[N+]=[N-] | 1.11 (inactive) | 0.628 | 27.7 (active) | 23.2 (active) | 1.35 (inactive) | 4.41 (inactive) | 1.75 | -2.69 (inactive) | 0.686 (inactive) | -1.15
14 | C=CC[C@@]1(C(=O)NCCN2CCOCC2)N=C(c2ccc(OCCCO)cc2)O[C@@H]1c1ccccc1 | -0.302 (inactive) | 0.562 | 18.7 (active) | 3.03 (inactive) | 1.55 (inactive) | 0.863 (inactive) | -0.501 | 0.48 (inactive) | 0.62 (inactive) | -0.092
15 | O=C1C2C=CC(C(O)c3ccc(Br)cc3)N(Nc3ccccc3)C2C(=O)N1c1ccccc1 (stereo not given) | -1.78 (inactive) | 0.305 | 8.27 (active) | 1.8 (inactive) | 0.244 (inactive) | 1.25 (inactive) | -0.554 | -1.82 (inactive) | -4.09 (inactive) | -2.39
16 | C[N+](C)(C)CCCCCCNC(=O)[C@H]1C[C@H]2C(=O)N3CCC[C@H]3C(=O)N2[C@H]1c1cccc(OCCO)c1 | -0.507 (inactive) | 0.0683 | 5.47 (inactive) | 0.64 (inactive) | -2.56 (inactive) | 0.498 (inactive) | -0.632 | 1.18 (inactive) | 1.27 (inactive) | 0.865
17 | CC(C)C[C@@H]1NC(=O)[C@@H]2C[C@H](C(=O)NCc3ccc(F)cc3)[C@H](c3ccc(O)cc3)N2C1=O | 0.227 (inactive) | -0.0559 | 1.46 (inactive) | 0.328 (inactive) | -1.64 (inactive) | 0.424 (inactive) | 0.0668 | 0.468 (inactive) | -0.106 (inactive) | 1.18
18 | COC(=O)[C@@]1(Cc2ccc(F)cc2)[C@H]2c3cc(C(=O)N(C)C)n(Cc4ccc(C)c(F)c4F)c3C[C@H]2CN1C(=O)c1ccccc1 | -0.165 (inactive) | 0.159 | 5.08 (inactive) | 1.21 (inactive) | 0.306 (inactive) | 0.813 (inactive) | 0.101 | 0.561 (inactive) | -0.0461 (inactive) | 0.169
19 | CC(C)NC(=O)[C@@H]1c2ccccc2C(=O)N(Cc2cc(C(F)(F)F)cc(C(F)(F)F)c2)[C@H]1c1ccc(CO)cc1 | -0.464 (inactive) | 0.358 | 1.54 (inactive) | 0.349 (inactive) | -0.113 (inactive) | 0.057 (inactive) | -0.167 | 0.513 (inactive) | 0.349 (inactive) | -0.284
